Unmarked numbers belong to inactive results.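 The calls were made as follows: active = AUC reduced over 20% with Padj below 0.05 in at least 2 of 3 replicates; inactive = otherwise.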
How the values were obtained:
Test in all cases: growth AUC relative to DMSO control (median of replicates) (fraction); higher = more growth (less inhibition), active = hit call of the paper
Conditions in all cases: 20 µM; 24 h
[1] = test system: Akkermansia muciniphila
Procedure, shortened: (§1)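 OD600 was recorded every hour for 24 h in anaerobic monocultures of gut bacteria kept at 37 °C in mGAM, seeded at OD600 0.05 and given 20 µM compound in 1% DMSO. The area under each growth curve was scaled to the plate median of solvent-only wells, or to row and column medians for the industrial chemical plate. Before this step, the minimum OD was set to 0. Reported values are medians of three biological replicates run on separate days.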

[2] = test system: Bacteroides caccae
Procedure, shortened: as §1

[3] = test system: Bacteroides clarus
Procedure, shortened: as §1

[4] = test system: Bacteroides dorei
Procedure, shortened: as §1

[5] = test system: Bacteroides stercoris
Procedure, shortened: as §1

[6] = test system: Bacteroides thetaiotaomicron
Procedure, shortened: as §1

[7] = test system: Bacteroides uniformis
Procedure, shortened: as §1

[8] = test system: Bifidobacterium longum subsp. longum
Procedure, shortened: as §1

[9] = test system: Clostridium difficile
Procedure, shortened: as §1

[10] = test system: Collinsella aerofaciens
Procedure, shortened: as §1

[11] = test system: Coprococcus comes
Procedure, shortened: as §1

[12] = test system: Escherichia coli ED1a
Procedure, shortened: as §1

[13] = test system: Escherichia coli IAI1
Procedure, shortened: as §1

[14] = test system: Eubacterium rectale
Procedure, shortened: as §1

[15] = test system: Fusobacterium nucleatum subsp. animalis
Procedure, shortened: as §1

[16] = test system: Lactobacillus gasseri
Procedure, shortened: as §1

[17] = test system: Lactobacillus paracasei
Procedure, shortened: as §1

[18] = test system: Odoribacter splanchnicus
Procedure, shortened: as §1

[19] = test system: Parabacteroides distasonis
Procedure, shortened: as §1

[20] = test system: Parabacteroides merdae
Procedure, shortened: as §1

Compound	growth AUC [1]	growth AUC [2]	growth AUC [3]	growth AUC [4]	growth AUC [5]	growth AUC [6]	growth AUC [7]	growth AUC [8]	growth AUC [9]	growth AUC [10]	growth AUC [11]	growth AUC [12]	growth AUC [13]	growth AUC [14]	growth AUC [15]	growth AUC [16]	growth AUC [17]	growth AUC [18]	growth AUC [19]	growth AUC [20]
CCS(=O)(=O)c1cccnc1S(=O)(=O)NC(=O)Nc1nc(OC)cc(OC)n1	0.976	1.01	0.983	0.993	0.963	0.981	0.974	0.995	0.942	1	0.968	1	0.999	0.943	0.912	1.01	0.996	0.897	1.02	0.993
CCOP(=S)(OCC)SCSC(C)(C)C	1.04	0.964	1.01	0.963	0.988	0.998	1.02	1.13	0.888	0.96	0.996	1	1.01	1.22	0.902	0.909	1.03	1.06	0.955	1
Oc1ccc(Cl)cc1Cc1cc(Cl)ccc1O	0.202 (active)	0.416 (active)	0.154 (active)	0.765	0.00782 (active)	0.359 (active)	0.163 (active)	0.598 (active)	0.633 (active)	0.878	0.965	0.793 (active)	0.684 (active)	0.497 (active)	0.845	0.115 (active)	0.47 (active)	0.0459 (active)	0.0176 (active)	0.0937 (active)
Cc1[nH]c(=O)n(C(C)(C)C)c(=O)c1Cl	1.07	1	0.993	0.96	0.979	1	0.981	0.978	0.997	0.924	0.999	0.983	0.942	1.01	0.978	0.927	1.06	1.02	0.968	0.995
COCC(=O)N(c1c(C)cccc1C)[C@H](C)C(=O)OC	0.94	1	1.04	1.04	1.06	1	1.02	1.1	1.02	1.04	1.04	1.02	1.05	1.01	1.02	0.957	1	1.03	1.05	1.05
Clc1cc(Cl)c(Cl)c(Cl)c1	0.953	0.971	0.989	0.957	0.887	0.997	1.02	1	0.977	0.922	0.984	0.961	0.982	1.05	0.957	0.918	0.949	1.08	0.953	0.941
O=C(O)c1cc(Oc2ccc(C(F)(F)F)cc2Cl)ccc1[N+](=O)[O-]	1.01	1.04	0.925	0.916	0.84	1.02	0.985	1.06	0.966	0.956	0.967	0.992	0.948	1.06	0.957	0.95	0.966	1.03	0.896	0.971
Cc1ccccc1[N+](=O)[O-]	1	0.996	1	1.02	1.01	1.01	0.995	0.991	1	1	1	0.997	0.992	1	1.03	1.02	0.999	0.994	1.06	0.995
CN(C)C(=O)Nc1cccc(OC(=O)NC(C)(C)C)c1	1.19	0.771	1.01	0.977	1.4	0.958	0.883	1.01	0.928	0.918	0.974	0.995	0.972	1.19	1.07	0.934	0.934	0.551 (active)	1.01	0.959
CN(C)C(CSC(N)=O)CSC(N)=O.Cl	1.13	0.993	1.04	1.08	1.02	1.06	1.15	1.05	1	1.03	1.09	1.03	1.04	1.54	1.15	0.978	1.08	0.982	1.04	1.04
CCOP(=O)(OCC)Oc1ccc([N+](=O)[O-])cc1	0.962	1.03	0.999	1.01	1.08	1.01	1	1.15	1.03	1.05	1.03	0.988	1.03	0.91	1.06	1.02	1.04	1.05	0.999	0.986
CCCCc1c(C)nc(NCC)nc1OS(=O)(=O)N(C)C	1.07	1.01	0.967	0.909	0.895	0.944	0.901	0.996	1.01	0.977	0.996	0.987	1.01	1.16	0.968	0.931	0.987	0.891	0.598 (active)	0.906
CS/C(C)=N/OC(=O)N(C)SN(C)C(=O)O/N=C(\C)SC	0.98	1.02	0.943	1.05	1.09	1.03	1.02	1.04	1.01	0.932	0.98	1.02	1.01	1.17	1.04	1.05	0.941	1.04	1.03	1.03
COc1ccccc1N	1	1.02	1.04	1.01	1.16	1.02	1.02	1.05	1.01	1.02	0.993	1	1	1.08	1.04	1.02	1.02	1.16	1.28	1.02
NC(=O)/N=C1/SCCN1Cc1ccc(Cl)nc1	0.782	1.01	0.999	0.979	1.04	0.978	1.01	1.03	1	1.01	0.965	0.999	0.997	1.02	0.984	0.995	0.975	1.03	0.992	0.984
Clc1cc(Cl)c(Cl)cc1Cl	1.01	0.997	0.987	0.981	1.14	0.982	1.01	1.07	0.98	1.01	0.971	1.02	1.04	0.986	1.15	0.973	0.991	1.01	1.05	0.998

Compound	growth AUC [1]	growth AUC [2]	growth AUC [3]	growth AUC [4]	growth AUC [5]	growth AUC [6]	growth AUC [7]	growth AUC [8]	growth AUC [9]	growth AUC [10]	growth AUC [11]	growth AUC [12]	growth AUC [13]	growth AUC [14]	growth AUC [15]	growth AUC [16]	growth AUC [17]	growth AUC [18]	growth AUC [19]	growth AUC [20]
CCOP(=O)(OCC)O/C(=C\Cl)c1ccc(Cl)cc1Cl	0.854	0.982	0.952	0.983	0.956	0.962	0.942	0.873	1	1	0.994	0.984	1.01	0.899	0.987	1.06	1.02	0.972	0.725 (active)	0.945
O=NN(CCO)CCO	1.01	1.01	1.02	0.979	1.18	1.01	1.02	0.837	1.01	0.994	1.01	0.994	1	0.977	1.01	0.976	1.01	1.13	0.861	1.04
COC(=O)COc1ccc(Cl)cc1Cl	0.95	0.944	0.983	0.969	0.853	1.01	1.04	0.914	1	0.925	0.98	0.968	0.968	1.21	0.946	0.915	1.04	1.14	0.931	0.964
CS(=O)(=O)c1ccc(C(=O)C2C(=O)CCCC2=O)c([N+](=O)[O-])c1	0.895	0.986	0.946	0.977	0.979	0.972	0.965	0.965	0.986	0.972	0.966	1	0.985	0.882	0.97	1.04	1.02	0.736	0.998	0.948
CCOP(=O)(N=C1SCC(C)S1)OCC (stereo not given)	0.979	0.995	0.966	1.03	0.983	1.01	1.03	1.03	0.977	1	1.03	1.02	0.951	1.1	1.09	0.985	0.971	1.04	0.977	0.976
COP(=O)(OC)O/C(C)=C/C(=O)N(C)C	1.15	1.01	0.988	0.993	1.02	0.988	1.02	0.989	0.987	0.996	1	1	0.997	1.01	0.937	1.08	1.06	0.972	0.905	0.994
CC(C)(C)C(O)C(Oc1ccc(Cl)cc1)n1cncn1 (stereo not given)	0.947	0.985	0.996	1	1.17	0.986	1.04	0.943	1.08	1.03	0.998	1.01	1.02	0.97	1.07	1.02	1.04	1.03	1.02	0.998
Cc1ccc(NC(=O)N(C)C)cc1Cl	0.946	1.04	0.989	1.01	0.954	1	0.976	0.827	1.01	0.989	0.996	0.985	0.982	0.965	0.916	1.12	0.954	1.02	1.05	0.972
CC[C@H]1CCCC(O[C@H]2CC[C@H](N(C)C)[C@@H](C)O2)[C@@H](C)C(=O)C2=C[C@@H]3[C@@H](C=C(C)[C@@H]4C[C@@H](O[C@@H]5O[C@@H](C)[C@H](OC)[C@@H](OC)[C@H]5OC)C[C@@H]34)[C@@H]2CC(=O)O1.CC[C@H]1CCCC(O[C@H]2CC[C@H](N(C)C)[C@@H](C)O2)[C@@H](C)C(=O)C2=C[C@@H]3[C@@H](C=C[C@@H]4C[C@@H](O[C@@H]5O[C@@H](C)[C@H](OC)[C@@H](OC)[C@H]5OC)C[C@@H]34)[C@@H]2CC(=O)O1 (stereo not given in full)	0.986	1.01	0.979	1.04	0.888	1	0.987	0.889	1.03	0.958	0.973	0.963	0.966	0.985	0.995	0.879	0.902	1.04	1.01	0.925
Cc1cc(Cl)ccc1OC(C)C(=O)O (stereo not given)	0.902	1.02	0.996	1	1.01	1.01	1	0.88	1.03	1.01	0.984	1.01	1.02	0.978	0.945	1.12	0.945	0.942	0.966	1.02
CCOC(=O)C(C)OC(=O)c1cc(Oc2ccc(C(F)(F)F)cc2Cl)ccc1[N+](=O)[O-] (stereo not given)	0.88	0.95	0.931	0.985	0.992	0.987	0.966	0.947	0.978	0.857	0.933	1.01	0.964	1.01	0.999	0.86	0.973	0.891	0.789 (active)	0.885
CCOP(=O)(OCC)O/C(=C/Br)c1ccc(Cl)cc1Cl	1.06	0.94	0.952	0.948	0.879	0.89	0.821	0.991	0.978	1.06	1.01	0.976	0.973	1.04	0.996	0.976	0.996	1.02	0.547 (active)	0.898
COP(=S)(OC)Oc1nc(Cl)c(Cl)cc1Cl	1.06	1.01	1	0.998	0.947	0.96	0.935	1.01	0.975	0.991	0.978	0.986	0.997	0.913	0.94	1.07	0.989	0.942	0.937	0.951
CCCCc1c(C)nc(N(C)C)[nH]c1=O	0.964	1.01	0.966	0.984	1.03	0.989	0.982	0.998	0.997	1.05	1	0.976	0.913	0.825	1.09	1	0.896	1.05	1.03	1.01
CCCN(CC1CC1)c1c([N+](=O)[O-])cc(C(F)(F)F)cc1[N+](=O)[O-]	1.35	0.93	1.03	0.953	1.42	1	1.03	1.03	0.979	0.955	0.995	1.01	1.03	1	1.09	1.11	0.977	0.943	1.03	1.03
CC(C)NC(=O)N1CC(=O)N(c2cc(Cl)cc(Cl)c2)C1=O	0.919	0.969	0.989	1.01	1.1	1.01	0.967	1.01	1.04	1.05	1.01	1.03	0.983	0.995	0.948	1.09	0.991	1	0.979	1

Source: the supplement of paper PMC12669032
